According to the supplement of paper PMC12645437, “Orthogonal IMiD-Degron Pairs Induce Selective Protein Degradation in Cells” (ACS Chemical Biology, 2025):
In all, about 8,300 sequences were measured (“log2 fold change of degron read counts, EGFP-low vs EGFP+ sorted cells (limma voom), compound-induced degradation”: median about -1.1, highest 2% from about 3.2 on). The sample holds the highest values, similar sequences and a random draw of the others, so the mix is not that of the screen.

T1: CRBN, Q96SW2
T1 chain: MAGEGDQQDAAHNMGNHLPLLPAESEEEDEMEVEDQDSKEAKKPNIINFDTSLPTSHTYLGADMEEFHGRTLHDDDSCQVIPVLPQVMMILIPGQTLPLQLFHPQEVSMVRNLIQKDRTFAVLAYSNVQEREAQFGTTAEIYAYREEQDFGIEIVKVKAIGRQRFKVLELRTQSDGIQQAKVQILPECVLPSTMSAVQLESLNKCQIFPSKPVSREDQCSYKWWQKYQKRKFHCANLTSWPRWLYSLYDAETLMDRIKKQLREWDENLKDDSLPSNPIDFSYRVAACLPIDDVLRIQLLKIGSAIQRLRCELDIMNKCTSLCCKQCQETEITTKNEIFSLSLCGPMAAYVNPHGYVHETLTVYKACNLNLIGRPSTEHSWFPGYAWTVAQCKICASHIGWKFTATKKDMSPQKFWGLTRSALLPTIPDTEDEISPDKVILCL

B1: 46L_47Y_49E_50I_52G_53F_54G_55C_67L_, Q9UKT9 (peptide)
chain: LYCEICGFGCTQKGNLLRHIKL
B2: 46F_47V_49N_50Q_52G_53R_54W_55F_67L_, Q9UKT9 (peptide)
chain: FVCNQCGRWFTQKGNLLRHIKL
B3: 46F_47D_49N_50V_52G_53A_54K_55F_67L_, Q9UKT9 (peptide)
chain: FDCNVCGAKFTQKGNLLRHIKL
B4: 46L_47N_49P_50I_52G_53F_54Y_55C_67L_, Q9UKT9 (peptide)
chain: LNCPICGFYCTQKGNLLRHIKL
B5: 46L_47E_49P_50I_52G_53F_54Y_55C_67L_, Q9UKT9 (peptide)
chain: LECPICGFYCTQKGNLLRHIKL
B6: 46L_47L_49P_50I_52G_53F_54Y_55C_67L_, Q9UKT9 (peptide)
chain: LLCPICGFYCTQKGNLLRHIKL
B7: 46L_47Y_49P_50I_52G_53F_54Y_55C_67L_, Q9UKT9 (peptide)
chain: LYCPICGFYCTQKGNLLRHIKL
B8: 46L_47T_49P_50I_52G_53F_54Y_55C_67L_, Q9UKT9 (peptide)
chain: LTCPICGFYCTQKGNLLRHIKL
B9: 46L_47K_49P_50I_52G_53F_54Y_55C_67L_, Q9UKT9 (peptide)
chain: LKCPICGFYCTQKGNLLRHIKL
B10: 46F_47C_49E_50I_52G_53H_54I_55F_67L_, Q9UKT9 (peptide)
chain: FCCEICGHIFTQKGNLLRHIKL
B11: 46F_47L_49N_50Q_52G_53R_54T_55F_67L_, Q9UKT9 (peptide)
chain: FLCNQCGRTFTQKGNLLRHIKL
B12: 46F_47N_49P_50Q_52G_53A_54N_55F_67L_, Q9UKT9 (peptide)
chain: FNCPQCGANFTQKGNLLRHIKL
B13: 46F_47T_49E_50I_52G_53A_54Y_55F_67L_, Q9UKT9 (peptide)
chain: FTCEICGAYFTQKGNLLRHIKL
B14: 46F_47I_49N_50I_52G_53A_54T_55F_67L_, Q9UKT9 (peptide)
chain: FICNICGATFTQKGNLLRHIKL
B15: 46F_47V_49N_50I_52G_53A_54Q_55F_67L_, Q9UKT9 (peptide)
chain: FVCNICGAQFTQKGNLLRHIKL
B16: 46F_47A_49N_50I_52G_53A_54Q_55F_67L_, Q9UKT9 (peptide)
chain: FACNICGAQFTQKGNLLRHIKL
B17: 46F_47Q_49N_50I_52G_53A_54Q_55F_67L_, Q9UKT9 (peptide)
chain: FQCNICGAQFTQKGNLLRHIKL
B18: 46F_47W_49N_50I_52G_53A_54Q_55F_67L_, Q9UKT9 (peptide)
chain: FWCNICGAQFTQKGNLLRHIKL
B19: 46F_47R_49N_50I_52G_53A_54Q_55F_67L_, Q9UKT9 (peptide)
chain: FRCNICGAQFTQKGNLLRHIKL
B20: 46F_47Y_49N_50I_52G_53A_54Q_55F_67L_, Q9UKT9 (peptide)
chain: FYCNICGAQFTQKGNLLRHIKL

Molecular target: T1, CRBN, Q96SW2
Assay: log2 fold change of degron read counts, EGFP-low vs EGFP+ sorted cells (limma voom), compound-induced degradation; higher = more compound-induced degradation of the degron-EGFP fusion; degrons are variants of IKZF1/3 zinc finger 2; compound dose not given here
Conditions: Jurkat, 18 h
Protocol: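 Pooled library of 8380 IKZF3 ZF2 degron mutants (positions 146-167 varied within the IKZF3 130-189 degron; only the varied core is printed, flanks not printed) fused to EGFP with IRES-mCherry, lentivirally expressed in Jurkat cells. mCherry+ cells were treated with one IMiD compound for 18 h (dose not stated) and FACS-sorted into EGFP-low and EGFP+ populations. Degron sequences were counted by NGS, and log2FC (EGFP-low vs EGFP+) was estimated by limma voom over 3 biological replicates.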

[1] = compound: compound 19 (5-tert-butyl-thalidomide)
[2] = compound: compound 22 (5-morpholino-thalidomide)
[3] = compound: compound 33 (diphenyl IMiD analogue)
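Also: pooled lentiviral library of zinc finger degron-EGFP fusions in mCherry-positive Jurkat cells, FACS-sorted after compound exposure, with degron abundance counted by next-generation sequencing.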

| Sequence | log2 fold change of degron read counts [1] | log2 fold change of degron read counts [2] | log2 fold change of degron read counts [3] | log2 fold change of degron read counts (compound: thalidomide) |
| --- | --- | --- | --- | --- |
| B1 | 2.73 | 2.15 | 1.33 | 0.286 |
| B2 | -2.52 | -2.06 | -2.42 | -1.9 |
| B3 | -1.36 | -2.41 | -2.78 | -0.891 |
| B4 | 1.76 | 1.72 | 1.52 | 2.04 |
| B5 | 0.407 | 0.1 | 2.47 | 3.34 |
| B6 | 0.305 | 0.574 | 1.63 | 1.96 |
| B7 | 3.22 | 3.11 | 2.72 | 1.82 |
| B8 | 1.69 | 2.58 | 2.93 | 3.24 |
| B9 | -0.431 | -0.605 | -1.14 | 0.828 |
| B10 | -2.19 | -2.44 | -1.42 | -1.61 |
| B11 | -2.4 | -2.94 | -3.37 | -2.18 |
| B12 | -1.43 | -2.18 | -1.52 | -2.31 |
| B13 | 0.598 | 1.53 | 2.02 | 2.85 |
| B14 | -1.79 | 0.00658 | 1.15 | 1.1 |
| B15 | -0.604 | 1.47 | 2.69 | 1.92 |
| B16 | 2.04 | 1.62 | 0.179 | -0.104 |
| B17 | -0.94 | 1.3 | 1.62 | 3.28 |
| B18 | 2.02 | 3.59 | 1.86 | 0.626 |
| B19 | -1.02 | -0.868 | -0.156 | 0.111 |
| B20 | 2.24 | 3.15 | 1.75 | 0.339 |
